# Measured values from PubChem BioAssay (NCATS).
# A number with no mark means an inactive call. Records with an inconclusive call do not appear. Where a call stands in place of a potency, no number is given. The source made the active and inactive calls. Unless noted, calls follow the shape of the dose curve; as a rule, active = well fitted curve in the direction sought with a large enough effect; inconclusive = small, poorly fitted or top-dose-only effect, or another doubt; inactive = no such curve, though single readings can be large; an effect the other way counts as inactive or inconclusive.
# What was measured:
# [1] = qHTS assay for measurement of the activity of small molecule inhibitors on Zika virus induced Caspase-3 activity in human iPSC derived neural progenitor cells (hNPCs) (AID 1224857); also: nearly all actives have a fitted effect of over 65% in size
# Outline: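 Human iPSC-derived neural progenitor cells pretreated 1 hr with compounds, then infected with Zika virus (2 FFU/cell) for 6 hours at 37 C. Caspase-3/7 measured by Caspase-Glo luminescence; % inhibition calculated from induction scaled to uninfected (0%) and infected (100%) wells.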
# [2] = qHTS assay for measurement of the activity of small molecule inhibitors on Zika virus induced Caspase-3 activity in human astrocytoma cells (AID 1224859)
# Outline: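 SNB-19 astrocytoma cells, 250/well, pretreated 1 h with compounds, then Zika virus at 2 FFU/cell for 6 h at 37 C; Caspase-Glo 3/7 luminescence after 30 min; percent inhibition normalised to uninfected and infected controls.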
# [3] = qHTS assay to identify small molecule inhibitors of chordoma cells - UCH-1 (AID 1259355); also: nearly all actives have a fitted effect of over 55% in size; also: potency is read from the fitted curve at half-maximal effect; series mostly up to about 46 µM
# Outline: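 A 48hr growth-inhibition format: each drug tested at 15 concentrations together with added auranofin, camptothecin, doxorubicin, rubitecan and topotecan, with cell viability quantified as CellTiter-Glo luminescence.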
# [4] = qHTS assay to identify small molecule inhibitors of chordoma cells - UCH-2 (AID 1259356); also: series mostly up to about 46 µM
# [5] = Natriuretic polypeptide receptor (hNpr1) antagonism - Pilot counterscreen GloSensor control cell line (AID 1347045; calls by dose curve; also: series mostly up to about 38 µM)
# Outline: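 Control counterscreen: luciferase cGMP-biosensor HEK293 cells (no Npr1) received compound for 30 min at room temperature after GloSensor substrate loading. Luminescence was measured before and 20 min after soluble guanylyl cyclase activation by 50 uM nitroprusside.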
# [6] = target: Atrial natriuretic peptide receptor 2 (Homo sapiens) (UniProt P20594); test: Natriuretic polypeptide receptor (hNpr2) antagonism - Pilot subtype selectivity assay (AID 1347050; calls by dose curve; also: potency is read from the fitted curve at half-maximal effect)
# Outline: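 Read-out: GloSensor luminescence (CCD imager), baseline vs post-stimulation. HEK293 cells expressing hNpr2; compounds pre-incubated 30-50 min at ambient temperature; hNppC 1 nM final, 20 min.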
# [7] = NS1 protein of Zika virus - qHTS assay to identify small molecule inhibitors in human HEK 293 cells (AID 1347053); also: series mostly up to about 46 µM; nearly all actives have a fitted effect of over 55% in size
# Outline: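 Compound-treated (1 h pre-infection) HEK 293 cells infected with ZIKV MR766, MOI = 0.5; after 24 h at 37 C, NS1 read by TR-FRET; data normalized to uninfected and infected controls.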
# [8] = target: T1, Tyrosine-protein phosphatase non-receptor type substrate 1 (Homo sapiens) + Leukocyte surface antigen CD47 (Homo sapiens) (UniProt P78324+Q08722); test: CD47-SIRPalpha protein protein interaction - LANCE assay qHTS validation (AID 1347057; active = well fitted curve in the direction sought with a large enough effect in the signal ratio, with a control signal flat, not every such curve was filed as active; the % refers to the signal ratio; also: series mostly up to about 38 µM)
# Outline: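 Inhibition of soluble CD47/SIRPalpha ectodomain association by titrated compounds, measured as 665/615 nm time-resolved FRET ratio after sequential 30 min room-temperature incubations.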
# [9] = target: T1, Tyrosine-protein phosphatase non-receptor type substrate 1 (Homo sapiens) + Leukocyte surface antigen CD47 (Homo sapiens); test: CD47-SIRPalpha protein protein interaction - HTRF assay qHTS validation (AID 1347058; active = well fitted curve in the direction sought with a large enough effect in the signal ratio, not every such curve was filed as active; the % refers to the signal ratio; also: series mostly up to about 38 µM)
# Outline: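 Soluble extracellular domains (6His-CD47, Avi-tag-biotinylated SIRPalpha) in PBS pH 7.4 with 0.05% IGEPAL CA-630. Compounds were preincubated 30 min at RT with CD47 and anti-His-Eu, then SIRPalpha and SAV-XL665 were added. TR-FRET 665/615 ratio.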
# [10] = target: T1, Tyrosine-protein phosphatase non-receptor type substrate 1 (Homo sapiens) + Leukocyte surface antigen CD47 (Homo sapiens); test: CD47-SIRPalpha protein protein interaction - Alpha assay qHTS validation (AID 1347059);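 also: bead proximity luminescence from CD47 binding SIRPalpha after compound preincubation with SIRPalpha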
# Outline: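 In PBS (pH 7.4) with 0.05% IGEPAL CA-630, compound is preincubated with biotin-Avi-SIRPalpha ectodomain before His-CD47 ectodomain and affinity beads are added. Light-protected room-temperature incubations; AlphaScreen readout.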
# [11] = target: Parathyroid hormone/parathyroid hormone-related peptide receptor (Homo sapiens) (UniProt Q03431); test: qHTS for PTHR1 Agonists: Optimization Screen against the NCGC LOPAC library (AID 1347079);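 also: GloSensor cAMP luminescence in HEK-293 GP2 cells expressing human PTHR1 with IBMX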
# Outline: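 HEK-293 GP2 cells, PTHR1 + GloSensor cAMP; 3000 cells/well, o/n. Luciferin + IBMX 0.5mM each (stock), 1 hr 37C. Cpd titration, 1 hr 37C. Lum after 15 min RT. Ctrl M-PTH(1-15) top 10uM.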
# [12] = qHTS of pediatric cancer cell lines to identify multiple opportunities for drug repurposing: Primary screen for TC32 cells (AID 1347089); also: nearly all actives have a fitted effect of over 60% in size
# Outline: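 Luminescent CellTiter-Glo read-out of metabolically active TC32 cells after 48 h compound exposure. Primary: MIPE 11-point, 0.78 nM–46 µM; NPC 8-point, 0.59 nM–46 µM. Confirmatory: 11-point dilutions.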
# [13] = qHTS of pediatric cancer cell lines to identify multiple opportunities for drug repurposing: Primary screen for DAOY cells (AID 1347090); also: series mostly up to about 46 µM; nearly all actives have a fitted effect of over 55% in size
# Outline: (§1)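 Eight- or eleven-point concentration series, 48 h treatment at 37 degrees C in growth media; readout CellTiter-Glo luminescence. Potency and efficacy were taken from the concentration-response curves.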
# [14] = qHTS of pediatric cancer cell lines to identify multiple opportunities for drug repurposing: Primary screen for SJ-GBM2 cells (AID 1347091); also: potency is read from the fitted curve at half-maximal effect
# Outline: as §1
# [15] = target: Atrial natriuretic peptide receptor 1 (Homo sapiens) (UniProt P16066); test: Natriuretic polypeptide receptor (hNpr1) antagonism - Pilot screen (AID 1347049; calls by dose curve;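 also: HEK293 cells with hNpr1 and GloSensor cGMP luciferase stimulated by 0.1 nM hNppA; agonist-evoked cGMP luminescence read 20 min after hNppA addition; series mostly up to about 58 µM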)
# Outline: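 Cells expressing receptor plus cGMP biosensor are seeded and incubated overnight at 37C, then loaded with GloSensor reagent (2% final) at room temperature for 2 h. Library compounds go on for 30 min. A pre-read precedes agonist (hNppA, 0.1 nM final) and a 20-min readout.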
# Sequence of Atrial natriuretic peptide receptor 1 (Homo sapiens) (P16066 whole entry, looked up): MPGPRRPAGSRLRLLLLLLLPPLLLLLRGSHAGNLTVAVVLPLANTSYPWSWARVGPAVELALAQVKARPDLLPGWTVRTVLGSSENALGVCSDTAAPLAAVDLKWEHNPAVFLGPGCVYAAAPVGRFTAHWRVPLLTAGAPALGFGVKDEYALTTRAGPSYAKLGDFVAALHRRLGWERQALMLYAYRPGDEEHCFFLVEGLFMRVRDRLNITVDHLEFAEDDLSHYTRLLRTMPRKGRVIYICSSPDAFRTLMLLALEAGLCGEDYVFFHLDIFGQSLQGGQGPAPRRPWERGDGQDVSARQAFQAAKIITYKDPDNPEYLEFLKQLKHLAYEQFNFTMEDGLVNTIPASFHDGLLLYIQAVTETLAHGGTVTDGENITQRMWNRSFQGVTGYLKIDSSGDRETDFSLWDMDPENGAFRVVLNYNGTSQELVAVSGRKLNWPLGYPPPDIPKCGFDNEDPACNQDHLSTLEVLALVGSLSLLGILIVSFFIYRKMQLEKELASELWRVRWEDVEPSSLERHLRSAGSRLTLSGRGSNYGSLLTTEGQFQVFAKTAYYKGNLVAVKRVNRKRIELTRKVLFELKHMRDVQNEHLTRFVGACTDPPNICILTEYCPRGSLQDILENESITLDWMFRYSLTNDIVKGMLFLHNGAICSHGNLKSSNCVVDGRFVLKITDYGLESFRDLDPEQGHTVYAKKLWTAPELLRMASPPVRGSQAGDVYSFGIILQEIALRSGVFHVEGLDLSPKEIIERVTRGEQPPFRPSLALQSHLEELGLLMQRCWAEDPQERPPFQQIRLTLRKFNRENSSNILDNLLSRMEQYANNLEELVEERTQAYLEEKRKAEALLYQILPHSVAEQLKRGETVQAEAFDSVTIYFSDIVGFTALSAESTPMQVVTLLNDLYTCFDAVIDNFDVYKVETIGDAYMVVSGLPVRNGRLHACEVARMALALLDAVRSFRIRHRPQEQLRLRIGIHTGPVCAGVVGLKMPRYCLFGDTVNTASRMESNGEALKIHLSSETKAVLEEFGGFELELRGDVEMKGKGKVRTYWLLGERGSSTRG
# Sequence of Atrial natriuretic peptide receptor 2 (Homo sapiens) (P20594 whole entry, looked up): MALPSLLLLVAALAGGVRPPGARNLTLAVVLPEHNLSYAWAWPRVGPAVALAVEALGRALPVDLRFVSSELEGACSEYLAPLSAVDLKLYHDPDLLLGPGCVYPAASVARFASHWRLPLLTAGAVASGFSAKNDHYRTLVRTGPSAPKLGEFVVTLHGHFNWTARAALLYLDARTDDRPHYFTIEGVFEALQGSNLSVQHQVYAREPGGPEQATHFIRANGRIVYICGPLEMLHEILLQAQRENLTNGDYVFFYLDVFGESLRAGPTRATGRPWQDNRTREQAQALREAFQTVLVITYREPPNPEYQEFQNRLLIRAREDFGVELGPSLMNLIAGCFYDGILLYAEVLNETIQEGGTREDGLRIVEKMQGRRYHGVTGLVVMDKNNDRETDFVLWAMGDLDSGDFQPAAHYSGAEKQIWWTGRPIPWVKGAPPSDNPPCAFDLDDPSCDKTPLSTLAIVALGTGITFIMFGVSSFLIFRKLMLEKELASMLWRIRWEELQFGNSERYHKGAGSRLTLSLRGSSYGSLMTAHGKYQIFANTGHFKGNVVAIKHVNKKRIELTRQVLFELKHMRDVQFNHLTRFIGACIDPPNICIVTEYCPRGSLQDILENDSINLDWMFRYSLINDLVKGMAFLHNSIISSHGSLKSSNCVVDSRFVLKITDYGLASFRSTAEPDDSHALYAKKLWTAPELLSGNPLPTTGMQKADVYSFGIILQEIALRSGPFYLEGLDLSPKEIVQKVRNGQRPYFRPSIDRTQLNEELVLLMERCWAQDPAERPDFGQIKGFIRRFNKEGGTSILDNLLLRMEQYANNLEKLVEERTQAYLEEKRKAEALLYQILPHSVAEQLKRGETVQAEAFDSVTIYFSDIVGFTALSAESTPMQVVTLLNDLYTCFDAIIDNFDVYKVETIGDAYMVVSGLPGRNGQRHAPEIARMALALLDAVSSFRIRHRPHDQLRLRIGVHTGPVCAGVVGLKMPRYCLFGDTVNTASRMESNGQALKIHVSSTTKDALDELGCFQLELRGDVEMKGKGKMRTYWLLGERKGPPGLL
# Sequence of Parathyroid hormone/parathyroid hormone-related peptide receptor (Homo sapiens) (Q03431 whole entry, looked up): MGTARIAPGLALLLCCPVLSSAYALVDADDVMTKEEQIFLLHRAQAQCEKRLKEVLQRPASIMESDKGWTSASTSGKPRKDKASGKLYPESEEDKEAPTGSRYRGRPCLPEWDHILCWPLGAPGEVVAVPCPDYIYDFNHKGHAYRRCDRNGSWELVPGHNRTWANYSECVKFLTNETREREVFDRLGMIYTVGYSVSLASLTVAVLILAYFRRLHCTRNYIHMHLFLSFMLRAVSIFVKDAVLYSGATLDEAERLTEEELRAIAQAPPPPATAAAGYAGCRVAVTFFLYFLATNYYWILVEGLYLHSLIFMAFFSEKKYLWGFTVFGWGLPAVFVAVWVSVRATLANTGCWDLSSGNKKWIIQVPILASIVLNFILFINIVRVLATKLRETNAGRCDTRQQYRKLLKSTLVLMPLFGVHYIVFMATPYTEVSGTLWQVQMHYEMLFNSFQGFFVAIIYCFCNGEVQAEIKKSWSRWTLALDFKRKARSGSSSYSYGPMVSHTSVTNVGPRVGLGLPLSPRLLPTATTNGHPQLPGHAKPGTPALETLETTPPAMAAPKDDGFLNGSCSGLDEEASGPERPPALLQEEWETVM
# T1 sequence (P78324 whole entry, looked up, the tested form may be a part): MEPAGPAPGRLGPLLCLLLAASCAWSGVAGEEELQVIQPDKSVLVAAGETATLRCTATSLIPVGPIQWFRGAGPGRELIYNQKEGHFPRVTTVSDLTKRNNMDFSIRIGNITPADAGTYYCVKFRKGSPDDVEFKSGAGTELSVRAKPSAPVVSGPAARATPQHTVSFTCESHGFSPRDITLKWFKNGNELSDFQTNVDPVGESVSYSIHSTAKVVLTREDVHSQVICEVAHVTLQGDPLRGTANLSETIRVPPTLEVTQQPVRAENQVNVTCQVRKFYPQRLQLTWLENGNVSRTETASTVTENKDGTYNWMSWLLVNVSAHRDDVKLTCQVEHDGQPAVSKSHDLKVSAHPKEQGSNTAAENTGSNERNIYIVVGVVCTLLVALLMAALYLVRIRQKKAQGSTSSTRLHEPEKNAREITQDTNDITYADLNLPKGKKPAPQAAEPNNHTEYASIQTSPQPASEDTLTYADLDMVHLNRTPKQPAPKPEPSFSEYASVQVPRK
# T1 sequence (Q08722 whole entry, looked up, the tested form may be a part): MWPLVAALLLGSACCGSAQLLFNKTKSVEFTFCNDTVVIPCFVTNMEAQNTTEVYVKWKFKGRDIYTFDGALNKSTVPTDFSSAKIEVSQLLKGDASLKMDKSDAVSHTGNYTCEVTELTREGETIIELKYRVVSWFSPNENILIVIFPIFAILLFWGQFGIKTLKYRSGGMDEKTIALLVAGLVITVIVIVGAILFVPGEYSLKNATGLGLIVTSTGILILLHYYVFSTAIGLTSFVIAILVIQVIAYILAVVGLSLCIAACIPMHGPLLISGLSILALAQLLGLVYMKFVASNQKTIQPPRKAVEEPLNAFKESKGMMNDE
Compound,outcome [1],outcome [2],Potency [3],Potency [4],Potency [5],Potency [6],outcome [7],outcome [8],outcome [9],Potency [10],outcome [11],Potency [12],Potency [13],Potency [14],Potency [15]
CN1CCN(C2=Nc3ccccc3Oc3ccc(Cl)cc32)CC1,inactive,inactive,inactive,inactive,inactive,16.5 µM (active),inactive,inactive,inactive,inactive,inactive,inactive,inactive,inactive,
CC(C)(C)c1ccc(C(=O)CCCN2CCC(OC(c3ccccc3)c3ccccc3)CC2)cc1,inactive,inactive,15.8 µM (active),inactive,,inactive,inactive,inactive,,inactive,,inactive,,26.6 µM (active),inactive
CC(C)COCC(CN(Cc1ccccc1)c1ccccc1)N1CCCC1 (configuration not stated),inactive,inactive,inactive,inactive,,inactive,inactive,inactive,,inactive,inactive,,,,inactive
CCN(Cc1ccncc1)C(=O)C(CO)c1ccccc1 (configuration not stated),inactive,inactive,,inactive,inactive,inactive,inactive,inactive,inactive,inactive,inactive,inactive,inactive,inactive,inactive
COc1cc2c(cc1OC)-c1cc(=Nc3c(C)cc(C)cc3C)n(C)c(=O)n1CC2,inactive,inactive,25.1 µM (active),inactive,,inactive,,inactive,,,,,,16.8 µM (active),inactive
Cc1scc2c1N(C(=O)CN1CCN(C)CC1)c1ccccc1NC2=O,inactive,inactive,inactive,inactive,,inactive,inactive,inactive,,inactive,inactive,inactive,inactive,inactive,inactive
OCCN1CCN(CCCN2c3ccccc3C=Cc3ccccc32)CC1,inactive,inactive,inactive,,,,inactive,inactive,inactive,inactive,inactive,inactive,inactive,inactive,inactive
CN1C[C@H](C(=O)N[C@]2(C)O[C@@]3(O)[C@@H]4CCCN4C(=O)[C@H](Cc4ccccc4)N3C2=O)C[C@@H]2c3cccc4[nH]cc(c34)C[C@H]21,inactive,inactive,,inactive,,inactive,inactive,inactive,inactive,,,inactive,inactive,,inactive
